Test results: PubChem BioAssay (NCI)
This is part of a sample that, as a whole, favours compounds with a hit. Of some 83,000 tested, about 20% had one in any assay.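 Plates (96-well) were seeded with cells, treated with compound at one concentration, and incubated for 48 hours before percent growth was determined.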 The source made the active and inactive calls. How the source made its calls: active means growth percent below 10; inactive means the rest.

How the values were obtained:
Assay in all cases: NCI-60 one-dose screen, 48 h (100 = growth as untreated, 0 = no growth, -100 = all killed)
[1] = tested on: NCI-H23 lung; details: 10 µM unless noted
[2] = tested on: NCI-H226 lung; details: 10 µM unless noted
[3] = tested on: NCI-H322M lung; details: 10 µM unless noted
[4] = tested on: HOP-62 NSCLC; details: 10 µM unless noted
[5] = tested on: HOP-92 NSCLC; details: 10 µM unless noted
[6] = tested on: NCI-H522 lung; details: 10 µM unless noted
[7] = tested on: A549/ATCC NSCLC; details: 10 µM unless noted
[8] = tested on: 786-0 renal; details: 10 µM unless noted
[9] = tested on: COLO 205 colon; details: 10 µM unless noted
[10] = tested on: DU-145 prostate; details: 10 µM unless noted
[11] = tested on: MALME-3M melanoma; details: 10 µM unless noted
[12] = tested on: MDA-MB-231 breast; details: 10 µM unless noted
[13] = tested on: RXF 393 renal; details: 10 µM unless noted
[14] = tested on: SF-268 CNS; details: 10 µM unless noted
[15] = tested on: SF-295 CNS; details: 10 µM unless noted
[16] = tested on: SF-539 CNS; details: 10 µM unless noted
[17] = tested on: UACC-257 melanoma; details: 10 µM
[18] = tested on: M14 melanoma; details: 10 µM unless noted
[19] = tested on: K-562 leukemia; details: 10 µM unless noted
[20] = tested on: NCI-H460 lung; details: 10 µM unless noted

Measured: growth

C/C(=C(/c1ccc(O)cc1)c1ccc(OCCN2CCCC2)cc1)c1ccc(Cl)cc1
inactive: [1] 46.8% | [2] 72.3% | [3] 53.8% | [4] 63.1% | [5] 50.3% | [6] 61.1% | [7] 47.6% | [8] 45.7% | [10] 65.1% | [12] 40.9% | [14] 60.9% | [15] 67.8%
active: [9] -86.6% | [11] -39.9% | [13] 3.89% | [16] 0.146% | [17] -77.6% | [18] -64.7%

CCCCCCCCCC[C@@H](C)[C@@H]1CC(=O)N[C@H]([C@@H](C)O)C(=O)N[C@@H](C)C(=O)N[C@H](C)C(=O)N[C@@H](CCC(N)=O)C(=O)N[C@H](Cc2ccc(O)cc2)C(=O)N[C@@H](C(C)CC)C(=O)O1 (stereo not given in full)
inactive: [1] 35.6% | [2] 42.1% | [3] 89.1% | [4] 73.9% | [5] 43.3% | [6] 36.1% | [7] 47.6% | [8] 91.8% | [9] 66% | [10] 57.1% | [19] 40.6% | [11] 65.7% | [12] 96.6% | [13] 97.5% | [14] 84.8% | [15] 36.2% | [16] 60.5% | [18] 79.4%

COCCC[C@H]1O[C@@](O)([C@H](C)[C@@H]2CC(OC)C(O)/C=C(C)/C=C(C)/C=C(\C)C(OC3O[C@@H](C)[C@H](O)C(O)[C@@H]3O)C(C)/C=C(C)/C=C(OC)/C=C(\C)C(=O)O2)C(OC)C(O)[C@]1(C)O[C@H]1C[C@@H](O)[C@H](O[C@H]2C[C@](C)(O)[C@H](O)C(C)O2)C(C)O1 (stereo not given in full)
inactive: [1] 41.2% | [3] 97.4% | [4] 68.9% | [20] 52.1% | [5] 88.2% | [6] 34.2% | [7] 40% | [8] 73.1% | [9] 40.4% | [10] 48.5% | [19] 21.2% | [11] 51.1% | [12] 84.1% | [13] 47.6% | [14] 73% | [15] 24.8% | [16] 79.2%
active: [17] 3.39%

CC(=O)Nc1ccc(C)c(Nc2cc(-c3ccc(-n4cccn4)cc3)[nH]n2)c1
inactive: [1] 67% | [2] 57.9% | [3] 83.8% | [4] 51.7% | [5] 113% | [6] 14.3% | [7] 60.2% | [8] 74.9% | [9] 67.1% | [10] 81.5% | [19] 19% | [11] 73.6% | [12] 82.8% | [13] 52.8% | [14] 60.6% | [15] 46.1% | [16] 41.3% | [17] 64.4% | [18] 19.2%

Nc1c(C(=O)c2ccccc2)sc2nc(-c3cnccn3)cc(-c3cccs3)c12
inactive: [1] 104% | [2] 95.8% | [3] 100% | [4] 97.6% | [5] 106% | [6] 96.8% | [7] 102% | [8] 106% | [9] 108% | [10] 106% | [19] 99.4% | [11] 104% | [12] 92.7% | [13] 108% | [14] 97.8% | [15] 105% | [16] 95.2% | [17] 103% | [18] 97.4%

CCc1ccc(NC(=O)N[C@@H](Cc2cccc(F)c2)C(=O)N[C@@H]2C(=O)N3CCC[C@H]3C(=O)N3CCCC[C@H]3C(=O)N[C@@H](CO)C(=O)N3C[C@H](C)C[C@H]3C(=O)O[C@H]2C)c(F)c1
active: [2] -1.86% | [5] 2.76% | [9] -50.4% | [13] -11.7%
inactive: [1] 32.9% | [3] 51.1% | [4] 37.8% | [6] 20.1% | [7] 36.3% | [8] 44.1% | [10] 26.9% | [19] 20.1% | [11] 41.5% | [12] 35.2% | [14] 30.6% | [15] 15.8% | [16] 39.8% | [17] 16% | [18] 21.4%

Cc1cc(NS(=O)(=O)c2ccc(-c3cnc(C4CC4)o3)cc2)ccc1I
active: [15] -2.36%
inactive: [1] 37.7% | [2] 57.8% | [3] 45.8% | [4] 43.8% | [6] 30.6% | [7] 48.1% | [8] 46.3% | [9] 22.9% | [10] 26% | [19] 11.6% | [11] 48.8% | [12] 40.9% | [13] 10.8% | [14] 65.1% | [16] 11.5% | [17] 66.8% | [18] 24.6%

CC1OC(O[C@@H]2C(O)C(CO)OC(O[C@H]3COC(O[C@H]4CC[C@]5(C)[C@H]6CC[C@]78OC[C@@]9(CC[C@](C)(C=O)C[C@H]97)[C@H](O)C[C@@]8(C)[C@]6(C)CC[C@H]5C4(C)C)[C@@H](OC4OC(CO)[C@@H](O)[C@@H](O)[C@@H]4O)[C@@H]3O)[C@H]2OC2OC[C@@H](O)[C@@H](O)[C@@H]2O)[C@@H](O)[C@@H](O)[C@H]1O (stereo not given in full)
inactive: [5] 15.5% | [10] 41.8%
active: [1] -15.2% | [2] -47.5% | [3] -35.3% | [4] -74.6% | [6] -55.4% | [7] -63.3% | [8] -53% | [9] -37.7% | [11] -69.7% | [12] -48.4% | [13] -36.2% | [14] -56.3% | [15] -59.2% | [16] 1.77% | [17] -78% | [18] -47.3%

COc1ccc(C(=O)c2c(N)c(C#N)cn2-c2cccc(OC)c2)cc1
active: [6] 3.14% | [15] -25.5% | [16] -5.54%
inactive: [1] 49.8% | [2] 63.5% | [3] 62.6% | [4] 30.6% | [5] 21.7% | [7] 42.9% | [8] 37.5% | [9] 25.3% | [10] 50.6% | [19] 14.5% | [11] 40.5% | [12] 39.2% | [13] 17.3% | [14] 64.6% | [17] 47.5% | [18] 10.3%

CC(C)c1nn(-c2ccccc2)c(N2CCCCC2)c1/C=N/NC(N)=S
inactive: [1] 90.9% | [2] 88.2% | [3] 82.3% | [4] 101% | [5] 64.6% | [6] 86.1% | [7] 79.2% | [8] 101% | [9] 97% | [10] 95.3% | [19] 82.9% | [11] 104% | [12] 107% | [13] 75.5% | [14] 88% | [15] 77.6% | [16] 88.7% | [17] 106% | [18] 113%

COc1cc2c3c(n(CCCN4CCCC4)c(=O)c2cc1OC)-c1cc2c(cc1C3=O)OCO2
inactive: [2] 80.1% | [5] 119% | [15] 35.1%
active: [1] -73.2% | [3] -40.2% | [4] -72.6% | [6] -59.7% | [7] -77.1% | [8] -90.9% | [9] -77.3% | [10] -71.1% | [11] -76.5% | [12] -76.1% | [13] -75.9% | [14] -49.1% | [16] -83.2% | [18] -86.3%

COc1cc2cc(Oc3ccc(NC(=O)Nc4cccc(C(F)(F)F)c4)cc3)c(C)nc2cc1OCCN(C)C
inactive: [1] 91.2% | [2] 104% | [3] 117% | [4] 105% | [5] 74.7% | [6] 102% | [7] 96.7% | [8] 88.7% | [9] 98.5% | [10] 92.5% | [11] 84.7% | [12] 98.1% | [13] 75.9% | [14] 107% | [15] 81.1% | [16] 92% | [17] 100% | [18] 107%
active: [19] 10%

Cc1ccc(NC(=O)N[C@@H](Cc2cc(F)cc(F)c2)C(=O)NC2C(=O)N3CCC[C@H]3C(=O)N3CCCC[C@H]3C(=O)N[C@@H](C)C(=O)N3C[C@H](C)C[C@H]3C(=O)O[C@H]2C)c(F)c1 (stereo not given in full)
active: [2] 1.32% | [5] 4.3% | [9] -33.3% | [13] -7.39% | [15] 9.62%
inactive: [1] 35.2% | [3] 52.7% | [4] 33.8% | [6] 19.7% | [7] 26.1% | [8] 40.7% | [10] 25.7% | [19] 20.2% | [11] 44.3% | [12] 34.6% | [14] 34.9% | [16] 39.2% | [17] 16.9% | [18] 23%

Oc1ccc(CSc2nnc(-c3ccccc3)n2-c2ccccc2)c2cccnc12
active: [5] -14.4% | [13] -4.02% | [15] 0.953% | [16] 0.484% | [17] 3.18% | [18] -10.6%
inactive: [1] 18.8% | [2] 19.8% | [3] 18.5% | [4] 11.1% | [6] 12.6% | [7] 13% | [8] 18.7% | [9] 61.7% | [10] 21.3% | [19] 11.2% | [11] 12.2% | [12] 31% | [14] 17.2%

Cc1nn(-c2ccccc2)cc1/C=N/Nc1nc(Nc2ccccc2)nc(Nc2ccc(S(N)(=O)=O)cc2)n1
active: [1] -14.9% | [2] -59.2% | [3] 9.11% | [4] 9.43% | [5] -13% | [6] 0.777% | [7] -28.7% | [8] -47.6% | [9] -22% | [10] 9.14% | [19] 9.56% | [11] -25.6% | [12] -20.8% | [13] -20.4% | [14] -7.97% | [16] -71.1%
inactive: [15] 10.7% | [17] 55.3%

Clc1ccccc1/C=C/c1nn2c(-c3ccncc3)nnc2s1
inactive: [1] 99% | [2] 91% | [3] 100% | [4] 108% | [5] 103% | [6] 101% | [7] 106% | [8] 96.9% | [9] 115% | [10] 103% | [11] 100% | [12] 101% | [13] 109% | [14] 98.7% | [15] 98% | [16] 98.3% | [17] 121% | [18] 85.7%
